HGIII-sPLA2 inh = Blocks human group III sPLA2 activity; inhibition, % at 12.2 µM; Q9NZ20; 370,000 compounds, 0.56% hits; QFRET BODIPY PC-A2 liposome hydrolysis, fluorescence;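 active = inhibition above mean plus 3 SD of compounds lying within the high and low control bounds, cut at about 19% in these data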;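 also: 0% = median of test compound wells and 100% = no enzyme DMSO wells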
ADAM17 inh = inhibits human ADAM17. P78536. recombinant ADAM17, EDANS/DABCYL FRET peptide cleavage. inhibition, % at 6.95 µM. 370,000 compounds, 0.83% hits;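 active = inhibition above the mean of compounds lying between control limits plus 3 SD, set per campaign, cut at about 8.5% in these data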;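 also: 0% = DMSO-only wells as the low control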
CendR NRP1 mod = alters CendR peptide binding to human NRP-1; inhibition, % at 25 µM; 360,000 compounds, 0.85% hits; FAM-RPARPAR peptide binding to NRP-1, fluorescence polarization; AID 602438;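 active = inhibition or corrected inhibition above about 18%, plus a signal ratio from 0.5 to 1.5, limit read from the data, passing the limit was not always enough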
proKLK7 act = activates the human kallikrein-7 zymogen | purified proKLK7, EDANS-DABCYL substrate fluorescence; 100% is mature enzyme control, 0% vehicle | activation, % at 7 µM | 370,000 compounds, 0.9% hits;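 active = activation above the mean of all tested compounds plus 3 SD, computed per campaign excluding outliers beyond control limits, cut at about 13% in these data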
ADAM10 inh = ADAM10 inhibition, QFRET primary screen. inhibition, % at 7 µM. 370,000 compounds, 0.62% hits. O14672. recombinant ADAM10, EDANS/DABCYL FRET peptide cleavage, 3 h. AID 720582;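 active = inhibition above a per-campaign cutoff equal to the mean of compounds falling between control-based bounds plus 3 SD, cut at about 20% in these data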;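 also: 0% = DMSO wells while the 100% control is not disclosed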
hGIII sPLA2 conf = human GIII-sPLA2 inhibition, confirmation; shares compounds with HGIII-sPLA2 inh; inhibition, % at 12.2 µM; recombinant hGIII-sPLA2, BODIPY PC-A2 QFRET fluorescence; AID 743280; 2,000 compounds, 34% hits;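 active = mean inhibition across triplicates above the hit cutoff set in the earlier primary screen, cut at about 19% in these data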;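 also: 0% = enzyme with DMSO and 100% = DMSO wells lacking enzyme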
BODIPY interf = counter-screen for HGIII-sPLA2 inhibitors: 535nm fluorescence interference; shares compounds with HGIII-sPLA2 inh; 2,000 compounds, 8.5% hits; BODIPY FL product fluorescence interference, QFRET; inhibition, % at 12.2 µM;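 active = average inhibition above the solvent-only control mean plus 3 SD, cut at about 6% in these data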;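 also: 0% = DMSO with substrate plus product and 100% = DMSO with substrate alone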
BODIPY interf DR = counter-screen for HGIII-sPLA2 inhibitors: 535nm fluorescence interference, dose response; IC50, µM; 240 tested, under 10 active; shares compounds with HGIII-sPLA2 inh; BODIPY FL product fluorescence interference, cell-free; AID 743455;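 active = IC50 at or below 10 µM; inactive = IC50 above 10 µM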
* = called active by the depositor; . = not tested or not shown; ! = not confirmed by another sample. Hits are enriched below; roughly 3.4% of the tested compounds scored in any of these assays.

SMILES	HGIII-sPLA2 inh	ADAM17 inh	CendR NRP1 mod	proKLK7 act	ADAM10 inh	hGIII sPLA2 conf	BODIPY interf	others
CCOC(=O)C(=O)Nc1ccc([N+](=O)[O-])cc1OC	23*	0	-9	0	0	-1	-1
COC(=O)c1cc2c(c3c4ccccc4n(S(=O)(=O)c4cccc(C)c4)c13)C(=O)N(Cc1ccc(N(C)C)cc1)C2	-2	0	.	-1	3	.	.
CCCCC(=O)NC(c1cccs1)c1cc(Cl)c2cccnc2c1O (centres undefined)	24*	-1	-1	0	0	32*	0	BODIPY interf DR=>122
COC(=O)c1sc(C(C)(C)C)cc1CSc1ccccc1	21*	2	2	1	-9	-21	-8
C#CCNC(=O)C[C@H]1C(=O)N(Cc2ccc(OC)cc2)C2=CCCCC[C@@]21C(=O)OC	-3	-1	.	0	1	.	.
COc1ccc(CCN2CCCn3c2nc2c3c(=O)n(CC(C)C)c(=O)n2C)cc1OC	24*	-8	-2	0	-4	13	-17
N=C(N)SCc1ccc(Cl)c2ccccc12	45*	-2	-18	0	-1	32*	-11	BODIPY interf DR=>122
C[C@H]1[C@@H](OC(=O)Nc2ccc(Cl)cc2)CC[C@@]23CCCN2C(=O)CCC[C@@H]13	-9	-2	.	.	-1	.	.
O=C(/C=C/c1ccccc1)NC(=S)NNC(=O)c1cccnc1	9	1	-11	1	7	.	.
COc1cc(N=c2ssnc2Cl)c(OC)cc1Cl	23*!	2	5	0	8	33*	1	BODIPY interf DR=>122
C=CCn1c(O)c(N=NC(=S)Nc2ccccc2F)c2ccccc21	20*	6	-8	0	13	32*	13*
N#CCC[C@H]1CC[C@]2(CCCN(C(=O)c3ccco3)C2)O1	2	-1	.	0	-2	.	.
CCCNC(=S)N1CCC(C(=O)c2ccc(OC)cc2)CC1	21*	2	-1	0	-12	14	-7
CCn1cc(CNC(=O)c2c(-c3c(Cl)cccc3Cl)noc2C)c(C)n1	21*	-1	8	0	-5	0	-1
O=C(CSc1nnc(-c2ccccn2)n1-c1ccc(Cl)cc1)Nc1ccc2c(c1)OCCO2	-3	3	.	0	-5	.	.
Cc1cc(OC(=O)c2cccc(C(F)(F)F)c2)c([N+](=O)[O-])c(=O)[nH]1	22*	-1	-10	0	-9	-4	-4
Cc1ccc(C)c(-n2c(-c3ccco3)n[nH]c2=S)c1	21*	-13	7	0	-10	21*	3
Cc1nc(N2CCN(C(=O)C3CC3)CC2)c2c3c(sc2n1)CC(C)CC3 (centres undefined)	5	-6	.	.	-42	.	.
O=C(OCc1ccccc1)N1CCC2CC1c1ccc(N3CCNCC3)cc12 (centres undefined)	31*	-4	-2	0	-12	-4	-35
Cc1ccc(S(=O)(=O)NCC(C)n2cncn2)cc1C (centres undefined)	20*	-4	12	0	3	-3	1
CCN(CC)c1ccc(C(=C2C=CC(=[N+](CC)CC)C=C2)c2ccccc2)cc1	63*	4	-1	1	-16	75*	-16
CCn1c(NC(=S)Nc2ccccc2)nc2ccccc21	23*	-1	8	0	-4	24*	3
Cc1ccc(NC(=O)NNC(=O)c2cc3ccccc3cc2O)cc1C	28*	-9	-1	-3	-11	26*	3
CCOc1cc(CNc2ccc3c(c2)OCCO3)cc(Br)c1OCC	23*	1	-7	1	8	34*	-4	BODIPY interf DR=>122
COc1ccc(S[C@]2(C(=O)N3CCN(C(C)=O)CC3)CC(=O)N(C(=O)/C=C/c3ccccc3)[C@@H]2c2ccc(OC)cc2)cc1	6	-1	.	0	-6	.	.
SMILES	HGIII-sPLA2 inh	ADAM17 inh	CendR NRP1 mod	proKLK7 act	ADAM10 inh	hGIII sPLA2 conf	BODIPY interf	others
COc1cc2c(cc1OC)C(c1ccccc1N)=NCC2	-5	-6	-6	1	-13	.	.
Cc1ccc(/C=N/n2c(COc3ccccc3)n[nH]c2=S)o1	20*	2	-8	-1	15	25*	3
O=C(NC1CCN(Cc2ccccc2)CC1)c1cccc(OC(F)F)c1	-1	-1	-3	0	9	.	.
O=[N+]([O-])c1ccc(N/N=C/c2ccc(O)c(O)c2O)c(S(=O)(=O)N2CCOCC2)c1	3	7	4	0	14	.	.
CCOc1ccc(NC(=O)c2cc(-c3ccc(Cl)cc3)nc3ccccc23)cc1	1	1	.	1	-5	.	.
O=C(NNC(=S)Nc1ccc(Cl)cc1)c1ccccc1OC(F)F	24*	5	-6	0	9	28*	8.5*
Cc1cc(C)cc(N=Cc2c(O)c3ccccc3oc2=O)c1	-1	-4	-9	0	1	.	.
O=C(CNC(=O)c1ccco1)Nc1ccc(N2CCCCCC2)cc1	22*	-3	7	0	-16	12	0
C[C@@H]1CCN(C2CC2)S(=O)(=O)c2c(cccc2N2CCC[C@H]2C)O1	10	-6	.	0	-19	.	.
CC(C)c1ccccc1NC(=S)NCC1(N(C)C)CCCCC1	20*	1	3	-1	-12	26*	-8
COc1ccc(C)cc1NC(=O)CCCN1C(=S)NC(C)(C)CC1C (centres undefined)	24*	-5	5	0	-7	9	-3
CCCCOCCCNC(=O)C[C@H]1C[C@@]2(C(=O)OC)C(=C[C@H](COCc3ccccc3)O[C@@H]2C)N(Cc2ccco2)C1=O	-13	-1	.	0	-1	.	.
CCOC(=O)[C@H]1[C@H]2COc3cc(OC)ccc3[C@@H]2N2C(=O)CN(Cc3ccco3)C(=O)[C@@]12C	1	-2	10	0	-9	.	.
CCN1C(=O)c2cccc3c(S(=O)(=O)Nc4ccncc4)ccc1c23	.	.	0	.	.	.	.
COC(=O)c1cc(-c2cccc(OCc3ccccc3)c2)c(=O)n2c1CCC2	0	-16	.	-66	-55	.	.
CCNC(=S)NNc1nnc(-c2ccccc2)c(-c2ccccc2)n1	24*	1	2	0	7	50*	0	BODIPY interf DR=>122
CS(=O)(=O)N(CC(=O)Nc1ccc(Br)cc1F)C1CCCCC1	14	-5	-4	0	1	.	.
Cc1nn(CCc2nn[nH]n2)c2nc(-c3ccc(Br)cc3)cc(C(F)(F)F)c12	-14	-24	-13	-2	-77	.	.
CSc1cccc(NC(N)=S)c1	20*	-1	0	0	-5	18	-7
